Test results reported in PubChem BioAssay (NCATS).
Records with an inconclusive call do not appear. Activity calls are given as the source filed them. Calls follow the shape of the dose curve; as a rule, active = well fitted curve in the direction sought with a large enough effect; inconclusive = small, poorly fitted or top-dose-only effect, or effect the other way, or another doubt; inactive = no such curve, though single readings can be large or run the other way.

Assay: qHTS Assay for Identification of Small Molecule Agonists for NFkB Signaling Pathway. (AID 624478);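 also: compounds tested together with TNF alpha at its EC50 of 10 pM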
Settings: NFkB pathway reporter cell assay, agonist mode, cells co-stimulated with 10 pM TNF alpha; series mostly up to 46.1 µM
Protocol: The TNF alpha/NFkB signaling pathway was assayed in NFkB-bla cells (Invitrogen), a ME-180 cervical carcinoma line containing a stably integrated beta-lactamase reporter gene controlled by a NFkB response element. This reporter is induced by TNF alpha at 10 pM EC50 and inhibited by the proteosome inhibitor MG-132 at approximately 100 nM IC50. The assay was screened at the EC50 of TNF alpha activation to identify activators of TNF alpha/NFkB signaling
Cells were trypsinized, washed in assay medium (AM, OPTI MEM with 0.5% fetal bovine serum, 0.1 mM nonessential amino acids, 1 mM sodium pyruvate, 10mM HEPES pH 7.3, 100U/ml penicillin, and 100 ug/ml streptomycin) and plated at 1000 cells/5 uL/well into black clear-bottom 1536 well plates. After an overnight incubation at 37 C and 5% CO2, 23 nL of compound were delivered by a pin tool, 1 uL of TNF alpha (10 pM final concentration in AM) was added and plates were incubated at 37 C for 5 hrs. One uL of LiveBLAzerTM detector mix (Invitrogen) was added, the plates incubated at room temperature for 2 hrs, and fluorescence intensity at 460 and 530 nm emission was measured at 405 nm excitation by an Envision (Perkin Elmer).

Row | SMILES | outcome
1 | CC(=O)OCCN1C(=O)c2c(C)nc3ccc(S(=O)(=O)N4CCOCC4)cc3c2C1=O | inactive
2 | Cc1cn2c(-c3cn[nH]c3)cnc2c(Nc2ccc(C(=O)N3CCNCC3)cc2F)n1 | inactive
3 | CC(C)c1ccc(Cn2ccc3c4c(N)nc(NC5CC5)nc4ccc32)cc1 | inactive
4 | Cc1cc(Nc2cc(NC(=O)c3c(Cl)cccc3Cl)ccn2)nc(N)n1 | inactive
5 | O=C(C=Cc1c(C(=O)O)[nH]c2cc(Cl)cc(Cl)c12)Nc1ccccc1 | inactive
6 | C1=CCOCc2cc(ccc2OCCN2CCCC2)Nc2nccc(n2)-c2cccc(c2)OCC1 | inactive
7 | CC(C)(C)OC(=O)Nc1ccc(-c2cc(C(=O)NCCCCCCC(=O)NO)no2)cc1 | inactive
8 | CC(=O)Nc1sc2c(c1-c1nc3ccccc3s1)CNC2 | inactive
9 | C#Cc1cccc(Nc2ncnc3cc(OC)c(OCCCCCCC(=O)NO)cc23)c1 | inactive
10 | COc1cc2ncnc(Nc3ccc(F)c(Cl)c3)c2cc1NC(=O)C=CCN1CCCCC1 | inactive
11 | CCCCN1CCC(CNC(=O)c2c3n(c4ccccc24)CCCO3)CC1 | inactive
12 | COc1ccc(OC)c(-c2nnc3ccc(-c4ccc(OC)c(O[C@@H]5CCOC5)c4)nn23)c1 | inactive
13 | Cn1c(=O)n(-c2ccc(C(C)(C)C#N)cc2)c2c3cc(-c4cnc5ccccc5c4)ccc3ncc21 | inactive
14 | CC[C@H](CO)Nc1nc(NCc2ccccc2)c2ncn(C(C)C)c2n1 | inactive
15 | Cc1ccc(-c2ncn(-c3ccc(Nc4nccc(-c5cccc(N6CCOCC6)c5)n4)cc3)n2)cn1 | inactive
16 | Cc1cc(Nc2cc(N3CCN(C)CC3)nc(C=Cc3ccccc3)n2)n[nH]1 | inactive
17 | COc1ccc(CC2SC(=O)NC2=O)cc1C(=O)NCc1ccc(C(F)(F)F)cc1 (stereo not given) | inactive
18 | Cc1ccc(C(N)=O)cc1Nc1nccc(-c2cn(C(C)C)c3cnccc23)n1 | inactive
19 | COc1cc(C(C)C)c2c(c1)S(=O)(=O)N(COc1cc(=O)n3cccc(OCCN4CCCCC4)c3n1)C2=O | inactive
20 | O=C(C=Cc1cccc(S(=O)(=O)Nc2ccccc2)c1)NO | inactive

Row | SMILES | outcome
21 | O=C(O)c1ccc2c(c1)nc(Nc1cccc(Cl)c1)c1ccncc12 | inactive
22 | O=C(Nc1cc(C(F)(F)F)cc(C(F)(F)F)c1)c1cc(Cl)ccc1O | inactive
23 | O=C(O)c1ccc2cc(-c3ccc(O)c(C45CC6CC(CC(C6)C4)C5)c3)ccc2c1 | inactive
24 | Cn1c2cc(S(C)=O)sc2c2cnn(Cc3cccc(N)c3)c(=O)c21 (stereo not given) | inactive
25 | COc1cc2c(Oc3ccc4[nH]c(C)cc4c3F)ncnc2cc1OCCCN1CCCC1 | inactive
26 | Cc1nc2cnc3ccc(C#Cc4cccnc4)cc3c2n1-c1ccc(C(C)(C)C#N)cc1 | inactive
27 | Cc1ccc(C(=O)Nc2cccc(C(F)(F)F)c2)cc1-c1ccc2nc(NCCN3CCOCC3)ncc2c1 | inactive
28 | C[C@@]12O[C@@H](C[C@]1(O)CO)n1c3ccccc3c3c4c(c5c6ccccc6n2c5c31)CNC4=O | inactive
29 | C[C@@H](Oc1cc(-n2cnc3ccc(CN4CCN(C)CC4)cc32)sc1C(N)=O)c1ccccc1C(F)(F)F | inactive
30 | COc1ccc2c(c1)CC[C@@H](CN(C)CC(=O)O)[C@H]2c1ccccc1 | inactive
31 | CN(C)CCCN=c1c2ccccc2n(C)c2[nH]c(=O)n(C)c(=O)c12 | inactive
32 | COc1cc2c(Oc3ccc(NC(=O)C4(C(=O)Nc5ccc(F)cc5)CC4)cc3F)ccnc2cc1OCCCN1CCOCC1 | inactive
33 | CCN(CC)CCCCNc1ncc2cc(-c3cc(OC)cc(OC)c3)c(NC(=O)NC(C)(C)C)nc2n1 | inactive
34 | CC[C@@H]1C(=O)N(C)c2cnc(Nc3ccc(C(=O)NC4CCN(C)CC4)cc3OC)nc2N1C1CCCC1 | inactive
35 | NC(=O)Nc1cc(-c2cccc(F)c2)sc1C(=O)N[C@H]1CCCNC1 | inactive
36 | C=C1C(=CC=C2CCC[C@]3(C)[C@@H]([C@H](C)C=C[C@H](C)C(C)C)CC[C@@H]23)C[C@@H](O)C[C@@H]1O | inactive
37 | CC(C)C[C@H](NC(=O)CNC(=O)c1cc(Cl)ccc1Cl)B(O)O | inactive
38 | N#Cc1c(O)c2c(-c3ccc(-c4ccccc4O)cc3)csc2[nH]c1=O | inactive
39 | CC(=O)c1c(C)c2cnc(Nc3ccc(N4CCNCC4)cn3)nc2n(C2CCCC2)c1=O | inactive
40 | CC1(O)CC(c2nc(-c3ccc4ccc(-c5ccccc5)nc4c3)c3c(N)nccn23)C1 (stereo not given) | inactive
